Rows were chosen to be rich in hits. Some 7.3% of all compounds tested hit in one or more screens of this group.
FLuc counter – firefly luciferase modulation, counter-screen for miR-21 project. P08659. purified FLuc, Km substrates, luminescence inhibition. Potency, µM (doses to about 57.5 µM), without a hit: at the top dose activity change, negative = inhibition, most hits filed as inhibitors. actives 6.9% (n = 360,000);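 further: plate controls were vehicle for no effect and reference inhibitor for full effect; nearly all actives have a fitted effect of over 55% in size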
Target sequence (P08659 whole entry, looked up): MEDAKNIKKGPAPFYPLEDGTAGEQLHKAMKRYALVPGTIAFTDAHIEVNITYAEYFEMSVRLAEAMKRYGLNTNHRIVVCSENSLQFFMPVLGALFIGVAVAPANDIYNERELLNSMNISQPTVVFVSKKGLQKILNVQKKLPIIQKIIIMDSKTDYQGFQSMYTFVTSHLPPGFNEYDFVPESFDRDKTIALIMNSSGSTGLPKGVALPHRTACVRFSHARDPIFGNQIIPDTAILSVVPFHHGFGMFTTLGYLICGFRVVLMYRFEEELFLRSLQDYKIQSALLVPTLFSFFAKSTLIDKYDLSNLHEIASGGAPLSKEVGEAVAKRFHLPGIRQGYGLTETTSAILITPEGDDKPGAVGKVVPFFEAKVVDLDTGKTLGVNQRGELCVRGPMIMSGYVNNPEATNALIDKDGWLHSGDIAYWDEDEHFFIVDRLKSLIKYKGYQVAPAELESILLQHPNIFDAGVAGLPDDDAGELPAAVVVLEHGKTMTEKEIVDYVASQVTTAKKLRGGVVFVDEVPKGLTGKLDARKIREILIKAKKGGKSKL
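Purified P. pyralis luciferase (10nM final) with 10uM D-luciferin and 10uM ATP (Km levels) in 50mM Tris acetate pH 7.5, 10mM Mg acetate, 0.01% Tween-20, 0.05% BSA; qHTS 6-point titration, ~60 µM downward; luminescence read.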
KinaseGlo FLuc – counter-screen: inhibitors of Kinase-Glo firefly luciferase | Q27757 | Kinase-Glo luciferase, ATP luminescence, 8 min | Potency, µM (series often up to 38.3 µM), inactives show at the top dose activity change, negative = inhibition, actives largely listed as inhibitors | actives 0.28% (n = 200,000) | AID 1379; further: on the % scale 0 is the no-effect control and ±100 the full control effect; nearly all actives have a fitted effect of over 60% in size
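Inhibition of Kinase-Glo luciferase light generation was assessed at 10 uM ATP in pH 7.2 imidazole buffer, with luminescence measured after eight minutes at ambient temperature.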
Rab9 prom act – activates the Rab9 promoter; Potency, µM (highest dose often 9.22 µM), for inactives: at the top dose activation, negative = inhibition, actives largely listed as activators; Huh7 Rab9 promoter-luciferase reporter, luminescence, 24 h; actives 2.8% (n = 320,000); further: % of control where 0% means no effect; nearly all actives have a fitted effect of over 60% in size
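Luminescence from Amplite-detected luciferase (10 minutes, ambient) reports Rab9 promoter activation. Before that, stable Rab9-luciferase Huh7 cells (1500/well, reduced-serum OP-MEM I plus 10% FBS) were exposed to compound for 24 hours at 37C.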
NPC1 prom act – activates the NPC1 promoter; Potency, µM (top dose mostly 9.22 µM), inactives show top-dose activation, most hits filed as activators; Huh7 NPC1 promoter luciferase reporter, 24 h; AID 485313; actives 2.4% (n = 320,000); further: % of control where 0% means no effect; nearly all actives have a fitted effect of over 60% in size
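NPC1 promoter–luciferase Huh7 cells; 24 h compound; luminescence.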
SMN2 splice up – SMN2 splice variant enhancement; HEK293 SMN2-luciferase splicing reporter, luminescence, 30-36 h; Potency, µM (series often up to 46.1 µM), inactives show top-dose activity change, positive = activation, most hits filed as activators; actives 2.8% (n = 210,000); further: % of control where 0% means no effect; nearly all actives have a fitted effect of over 55% in size
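HEK293 cells carry an SMN2 […]–luciferase reporter in which exon 7 inclusion puts luciferase in frame. Cells were plated 10-12 h before compound addition, then incubated 30-36 h at 37C. ONE-Glo luminescence was read; sodium butyrate at 4.5 mM final served as control.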
* = called active by the depositor; ? = inconclusive; . = not tested or not shown; [ ] = dose if it differs, or a comment. The call rests on the fitted dose curve; in most records, active means well fitted curve in the direction sought with a large enough effect; inconclusive means small, poorly fitted or top-dose-only effect, or another doubt; inactive means no such curve, though single readings can be large; an effect the other way counts as inactive or inconclusive. Potency means the concentration at half of the fitted maximal effect.

SMILES	FLuc counter	KinaseGlo FLuc	Rab9 prom act	NPC1 prom act	SMN2 splice up
O=C(O)NCC1CCCCC1 (tested in a mixture with another compound)	.	0%[7.66 µM]	.	.	-8%[9.22 µM]
CCCCNc1nc(C)nc2c1nc(-c1ccccc1)n2CCCN1CCCCC1C (stereo unspecified)	.	-3%	.	.	-10%
CCc1ccc(C(=O)c2cn(CC(=O)Nc3ccc(F)cc3)c3cc4c(cc3c2=O)OCO4)cc1	-2%	.	.	.	-9%
COc1cc(/C=N/Nc2ccnc(=O)[nH]2)ccc1O	?	.	-2%	-1%	.
Cc1ccc(N2NC(=O)/C(=C/c3ccc(-c4ccc(Cl)c(C(=O)O)c4)o3)C2=O)cc1	11µM*	-2%	-3%	0%	9%
CCOc1ccc(NC(=O)CN2CCN(c3ccc(Cl)cc3)CC2)cc1	0%	.	.	.	.
CC(C)(C)OC(=O)N/N=C\c1ccc(OC(=O)c2ccco2)cc1	2%	2%	4µM*	?	?
Cc1cccc(OCCOCCn2c(-c3ccc(Cl)cc3)nc3ccccc3c2=O)c1C	3%	.	.	.	9%
CCc1ccccc1NC(=O)C1CCN(C2=NS(=O)(=O)C(c3ccc(C)c(C)c3)=C2C)CC1	-6%	.	.	.	.
Cc1ccc2c(CN(C)Cc3cccc(F)c3)cc(=O)oc2c1	11µM*	.	21%[1.84 µM]	?	.
CCN(CC)S(=O)(=O)c1ccc2oc(Nc3ccccc3)nc2c1	15µM*	.	?	?	.
CCc1ccc(Nc2nnc(SC3CCOC3=O)s2)cc1 (stereo unspecified)	21µM*	3%	-5%	-1%	3%
Cc1ccc(CNC(=O)CCC(=O)c2cccs2)cc1	-20%	-3%	1%	-1%	-20%
COC(=O)c1cc(NC(=O)/C=C/c2ccc3c(c2)OCO3)cc(C(=O)OC)c1	0%	2%	-2%	-2%	?
Cc1ccc(NC(=O)C2CCN(S(=O)(=O)c3ccc4[nH]c5c(c4c3)CCCCC5)CC2)cc1	-2%	.	.	.	.
COc1ccc(NC(=O)c2sc3nc4n(c(=O)c3c2C)CCC4)cc1Cl	7%	.	.	.	.
COc1cccc(-c2nc(CS(=O)(=O)CC(=O)Nc3ccc(C)c(Cl)c3)c(C)o2)c1	-11%	.	.	.	-6%
CCc1ccc(NC(=O)c2cc(CN3CCOCC3)on2)cc1	-5%	.	.	.	.
Cc1ccc(OCC(=O)Nc2nonc2-c2ccc(Br)cc2)cc1C	-10%	.	.	.	.
COc1ccc2c(c1)C(=O)[C@H](OC(=O)NCCc1ccc(OC)c(OC)c1)[C@@H](c1ccc(OC)c(Br)c1)O2	.	-1%	.	.	15%
CC1CCCCC12NC(=O)N(CC(=O)NC(=O)Nc1ccc3c(c1)OCCO3)C2=O (stereo unspecified)	11µM*	-3%	3.5µM*	2.8µM*	13µM*
O=C(Nc1ccc(F)c(Cl)c1)c1ccc2c(=O)n3c(nc2c1)CCCCC3	6.7µM*	.	1.8µM*	3.2µM*	.
Cn1cnc(S(=O)(=O)N2CCC(C(=O)NCc3ccc(F)cc3)CC2)c1	0%	.	.	.	.
O=C(NCCCn1ccnc1)c1cc(-c2cccnc2)nc2ccc(Br)cc12	?	1%	4%	-5%	7%
CN(C)c1ccc(C2NC(=O)c3ccccc3N2)cc1 (stereo unspecified)	9.5µM*	.	17%	11%	.
SMILES	FLuc counter	KinaseGlo FLuc	Rab9 prom act	NPC1 prom act	SMN2 splice up
Cc1ccc(CNC(=O)CCCn2nc(C)n3c(cc4sccc43)c2=O)cc1	0%	.	.	.	-3%
Cc1ccc(N2CCN(C(=O)c3cc(S(=O)(=O)N4CCCCC4)c[nH]3)CC2)c(C)c1	-1%	.	.	.	.
COc1ccc(C(C)=O)cc1CSc1nc(NCc2ccccc2)c2ccccc2n1	7%	.	.	.	.
COc1ccc2oc(C(=O)CCC(=O)O)c(N)c2c1	-4%	-2%	-9%	-1%	7%
Cc1cccc(CC(=O)Nc2ccc3nc(N4CCC(C)CC4)cc(C)c3c2)c1	3%	.	.	.	-26%
CCOc1ccc(N=Nc2c(C)[nH]n(-c3ccccc3)c2=O)cc1	?	.	4%	17%	.
CCCn1c(O)c(N=Nc2ccc3ccccc3n2)c2ccccc21	8.5µM*	-5%	0.71µM*	1µM*	?
Cc1ccc(NC(=O)c2c(C)nc3sc(C(=O)Nc4ccc(F)cc4)c(N)c3c2-c2ccc(C)o2)c(C)c1	5%	.	.	.	-4%
COc1ccc(C(=O)Nc2ccc3c(c2)nc2n3CCSC2)cc1	7.6µM*	-14%	?	2.8µM*	10%
CCn1c(C)nc2cc(C(=O)N/N=C/c3ccc(O)cc3)ccc21	15µM*	-4%	-3%	1%	21%
CC(=O)Oc1oc(-c2ccccc2)nc1C=Nc1ccccc1	-19%	-2%	17%	-6%	6%
N/C(=N\OC(=O)c1ccc(Cl)cc1)c1nonc1N	1.7µM*	?	-10%	-1%	17%
C=CCN=C1NN=C(c2cc(C)n(CCOC)c2C)CS1	0.38µM*	-28%	-21%	-16%	-73%
CCOc1ccc(CCNC(=O)c2cc3c(=O)[nH]c4ccc(C)cc4c3s2)cc1OCC	3%	.	.	.	-3%
Cc1nnc(SCC(=O)Nc2nc(-c3ccc(F)cc3)cs2)[nH]c1=O	17µM*	1%	-1%	-5%	1%
Cc1ccc(C)c(NC(=O)c2cc(-c3cc(C)ccc3O)n[nH]2)c1	3µM*	.	26%	2µM*	.
COc1ccc(OC)c(-c2csc(NC(=O)Cc3cc(OC)c(OC)c(OC)c3)n2)c1	4%	.	-3%	-8%	.
CCOc1ccc(CCNC(=O)c2c(C)oc3ncn(CC(C)C)c(=O)c23)cc1	-4%	.	.	.	.
NC(=O)c1ccccc1OCC(=O)Nc1ccc2c(c1)CCC2	15µM*	.	?	22%	.
COCC1CCN(C(=O)C2CCC(=O)N(C3CCCC3)C2)CC1 (stereo unspecified)	-14%	.	5%	-4%	.
Cc1ccc(C(=O)n2ncn(C)c2=S)cc1	?	3%	-1%	1%	16%
O=C(/C=C/Nc1ccccc1O)c1ccco1	2.4µM*	.	?	1%	.
O=C(COc1ccccc1)Nc1ncccn1	-21%	10%	8%	-5%	-9%
COc1ccccc1C(=O)Nc1ccc2c(c1)OCCO2	7.6µM*	-24%	1.8µM*	3.2µM*	13µM*
O=c1oc2ccccc2cc1-c1csc(NN=C2CCCC2)n1	-13%	2%	15%	8%	-1%[1.84 µM]
SMILES	FLuc counter	KinaseGlo FLuc	Rab9 prom act	NPC1 prom act	SMN2 splice up
c1ccc2c(c1)CCN(C1=Nc3cccc4cccc1c34)C2	6.7µM*	-10%	2.8µM*	22%	16µM*
COCCn1c(C)cc(C(=O)COC(=O)c2ccc([N+](=O)[O-])o2)c1C	12µM*	0%	7%	5%	3%
COc1cccc(-c2csc(NC(=O)Nc3ccccc3)n2)c1	13µM*	.	-5%	-2%	.
O=C(NC(=S)Nc1ccc(Br)cc1)C1CCC1	19µM*	.	17%	23%	.
C#CCn1cc(/C=N/Nc2nc3ccccc3[nH]2)c2ccccc21	19µM*	4%	4%	-2%	?
O=C(/C=C/c1ccc(Br)cc1)NC(=O)c1ccccc1O	0.38µM*	0%	1.8µM*	3.5µM*	22µM*
Cc1ccccc1NC(=O)c1ccc(CN2CC(=O)N3CCCCC3C2=O)cc1 (stereo unspecified)	-2%	.	1%	-5%	.
COc1ccc(/C=C/C(=O)Nc2cccc(S(=O)(=O)NC3=NCCCCC3)c2)c(OC)c1	6µM*	.	2%	4%	.
COc1cccc(-c2nn(-c3ccccc3)cc2C(=O)OCC(=O)Nc2ncc(Cl)cc2Cl)c1	?	.	-1%	0%	.
CCOc1[nH]n(-c2ccccc2)c(=O)c1C=NCC(=O)OC	-4%	2%	18%	-2%	5%
CCOC(=O)c1cccc(NC(=O)c2cc(CN3CCOCC3)on2)c1	5%	.	.	.	.
